Source: PubChem
A selection: hits, their analogues and other compounds. The true share with any hit is near 1.6%.
KCNQ2 inh = KCNQ2 (rat) channel inhibition; O88943; CHO-K1 KCNQ2, FluxOR thallium flux, 20 min; active compounds read low; B-score at 10 µM; actives 1.1% (n = 310,000);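 active means fluorescence ratio B-score at most minus 3 library SDs, with starting brightness B-score within 2 library SDs, cut at about -5.5 in these data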
Target sequence (O88943 whole entry, looked up): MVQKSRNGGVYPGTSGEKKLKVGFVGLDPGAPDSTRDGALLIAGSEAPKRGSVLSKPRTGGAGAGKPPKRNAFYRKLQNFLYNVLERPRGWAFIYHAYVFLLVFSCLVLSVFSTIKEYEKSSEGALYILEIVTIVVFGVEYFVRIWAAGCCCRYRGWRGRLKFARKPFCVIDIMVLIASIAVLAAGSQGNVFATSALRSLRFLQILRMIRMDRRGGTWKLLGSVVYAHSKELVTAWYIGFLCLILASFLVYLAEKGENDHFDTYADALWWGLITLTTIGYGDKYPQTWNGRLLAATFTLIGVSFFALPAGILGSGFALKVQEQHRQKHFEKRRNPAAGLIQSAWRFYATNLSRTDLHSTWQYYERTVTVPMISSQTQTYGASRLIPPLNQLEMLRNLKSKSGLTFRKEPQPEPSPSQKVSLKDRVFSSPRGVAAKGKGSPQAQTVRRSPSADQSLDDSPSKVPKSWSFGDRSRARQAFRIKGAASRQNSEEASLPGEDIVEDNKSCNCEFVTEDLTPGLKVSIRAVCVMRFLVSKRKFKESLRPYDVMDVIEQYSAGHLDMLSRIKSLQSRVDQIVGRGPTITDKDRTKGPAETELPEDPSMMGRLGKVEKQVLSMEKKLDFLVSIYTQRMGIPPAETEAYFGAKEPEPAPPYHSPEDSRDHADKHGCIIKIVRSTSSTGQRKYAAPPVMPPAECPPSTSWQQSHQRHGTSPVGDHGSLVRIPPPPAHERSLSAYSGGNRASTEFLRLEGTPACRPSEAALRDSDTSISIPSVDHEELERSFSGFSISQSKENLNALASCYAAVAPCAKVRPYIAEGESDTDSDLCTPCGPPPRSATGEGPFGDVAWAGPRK
KCNQ2 enhance = KCNQ2 (rat) channel potentiation; CHO-K1 KCNQ2, FluxOR thallium flux fluorescence; active compounds read high; B-score at 10 µM; actives 0.54% (n = 310,000); AID 2239;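 active means fluorescence ratio B-score at least 3 SD of library B-scores, with initial fluorescence B-score within 3 of them, cut at about 5.3 in these data; same plate scores as AID 2156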;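 further: B-score of peak minus minimum over baseline fluorescence ratio after K+ and Tl+ stimulus; positive B-score means potentiation of KCNQ2 with more thallium influx and brighter signal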
Kir21 confirm = confirmation of mouse Kir2.1 potassium channel inhibitors; shares compounds with KCNQ2 enhance; Kir2.1-expressing cells, FluxOR thallium flux fluorescence; active compounds read low; Tl flux remaining, % of negative control (active compounds read low), % at 10 µM; actives 41% (n = 2,300); AID 2032;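 active means Primary-screen hit whose thallium flux fell at least 3 control SD below untreated wells in both duplicates, with normal baseline fluorescence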;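 further: 0% = blank wells without stimulus and 100% = stimulated no-compound controls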
HEK293 Tl flux = counter-screen for Kir2.1 inhibitors: effect in parental HEK293 cells; actives 19% (n = 2,300); FluxOR thallium flux fluorescence; 0% = unstimulated blank wells; shares compounds with KCNQ2 enhance; FluxOR signal as % of negative control (100 = no effect), % at 10 µM; AID 2105;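 active means dye signal at least 3 control SD above or below untreated wells in both duplicates, raw fluorescence within 3, either direction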;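 further: percent is based on the flux ratio of peak minus minimum fluorescence over baseline F0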
CHO-K1 Tl ctr = alters thallium flux in parental CHO-K1 cells, KCNQ2 counter-screen; shares compounds with KCNQ2 enhance; FluxOR thallium flux fluorescence; zero = vehicle mean+3SD, 100% = vehicle-minus-blank window; activity increase over 3SD of controls, % at 10 µM; actives 43% (n = 1,200);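 active means signal rise of at least 3 SD above the untreated control mean, in both duplicate wells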;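 further: counter screen of KCNQ2 potentiator hits so any rise reflects channel-independent effects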
KCNQ1 pot spec = tests whether KCNQ2 potentiators also act on human KCNQ1; shares compounds with KCNQ2 enhance; CHO KCNQ1 stable, FluxOR thallium flux fluorescence; beyond 3SD, as % of vehicle-control signal; activation over 3SD threshold, % at 10 µM; actives 28% (n = 1,200); AID 2283;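 active means fluorescence ratio rise of at least 3 SD of vehicle wells above their mean, in both replicate wells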;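 further: 0% = vehicle mean plus 3 SD and 100% = vehicle minus unstimulated blank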
KCNQ2 pot confirm = rat KCNQ2 channel potentiator confirmation; shares compounds with KCNQ2 enhance; CHO-KCNQ2 cells, FluxOR thallium flux fluorescence; potentiation, less the hit threshold, % at 10 µM; actives 68% (n = 1,200);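 active means fluorescence ratio rising 3 SD or more over the vehicle control mean in both replicates, plus primary screen hit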;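 further: peak minus minimum thallium fluorescence divided by baseline after K/Tl stimulus; 0% = vehicle mean plus 3 SD and 100% = vehicle minus unstimulated blank difference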
Kir2-1 sel = mouse Kir2.1 off-target activity of KCNQ2 potentiators | shares compounds with KCNQ2 enhance | HEK293 Kir2.1, FluxOR thallium flux fluorescence | activity over 3SD threshold, % at 10 µM | actives 2% (n = 1,200);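 active means fluorescence ratio rise of at least 3 SD above the vehicle-control mean, seen in both replicates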;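 further: 0% = vehicle mean plus 3 SD and 100% = vehicle minus no-stimulus blank window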
KCNQ2 W236L pot = potentiates the retigabine-insensitive rat KCNQ2 W236L mutant channel; shares compounds with KCNQ2 enhance; CHO KCNQ2-W236L, automated patch clamp current; current increase over 3SD of negative controls (%), active compounds read high, % at 25 µM; actives 10% (n = 940);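 active means current increase at least 3 SD of the untreated controls above them in both duplicate recordings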
Starred values were filed as active, the others as inactive; i = inactive; . = not tested or not shown.

SMILES | KCNQ2 inh | KCNQ2 enhance | Kir21 confirm | HEK293 Tl flux | CHO-K1 Tl ctr | KCNQ1 pot spec | KCNQ2 pot confirm | Kir2-1 sel | others
COc1ccc(CNc2nc3nc(C)cc(C)n3n2)cc1OC | i | 0.53 | . | . | . | . | . | .
CC(=O)Oc1ccc2c(=O)c(/C=N/c3cc(=O)[nH]c(=S)[nH]3)coc2c1 | i | 0.33 | . | . | . | . | . | .
COc1ccccc1/C=C/CN1CCC(n2nccc2NC(=O)CCc2ccccc2)CC1 | i | 1.19 | . | . | . | . | . | .
Cc1onc(-c2ccccc2)c1CNS(=O)(=O)c1cccc(Br)c1 | i | 0.46 | 52.0%* | i | . | . | . | .
CCc1c(C)nc(SCC(=O)N2CCCCC2C)[nH]c1=O (configuration not stated) | i | 5.46* | i | i | 19.5* | -16.5 | -25.6 | -33.7
CCOC(=O)N1CCN(S(=O)(=O)CCNC(=O)c2ccc(F)cc2)CC1 | i | 0.91 | . | . | . | . | . | .
c1cnc(N2CCN(Cc3c[nH]c4ccccc34)CC2)nc1 | i | . | . | . | . | . | . | .
CCCCN(CCCNC(=O)CN1C(=O)COc2ccc(S(=O)(=O)N3CCC(C)CC3)cc21)Cc1ccccc1 | i | 0.9 | 66.5%* | i | . | . | . | .
O=C(Cc1ccc(Cl)c(Cl)c1)NC1CCCCCC1 | i | 7.21* | i | i | -1.1 | 0.5* | 0.8* | -32.8 | KCNQ2 W236L pot=i
CCCCc1ccc(NC(=O)CSC2=NN3CCCC(=O)N=C3S2)cc1 | i | 0.07 | . | . | . | . | . | .
Cc1ccccc1-n1c(-c2ccc(=O)[nH]n2)n[nH]c1=S | i | 1.89 | . | . | . | . | . | .
CCc1ncc(CN2CCCCC2C(=O)Nc2ccc(Oc3ccccc3)nc2)cn1 (configuration not stated) | i | 0.05 | . | . | . | . | . | .
CCOC(=O)c1c(-c2ccc(C)o2)csc1NC(=S)NC(=O)N(C)C | i | 14.5* | i | 314.0%* | -10.2 | -18.5 | 33.8* | -8.2 | KCNQ2 W236L pot=58.9%*
Cc1ccc(O)c(CNCCNCc2cc(C)ccc2O)c1 | i | . | 38.0%* | i | . | . | . | .
CCOCCCN(C)C1CCN(C(=O)c2oc3ccccc3c2NC(=O)c2cccc([N+](=O)[O-])c2)CC1 | i | 1.23 | . | . | . | . | . | .
C/C(=N\NC(=O)c1ccccn1)c1ccc(C(=O)O)s1 | i | . | . | . | . | . | . | .
CNC(=O)NC(=O)COC(=O)c1ccccc1OCc1ccccc1 | i | 1.46 | . | . | . | . | . | .
COc1ccc(-n2ncc3c(=O)n(CC(=O)NC(C)C)cnc32)cc1 | i | 0.88 | . | . | . | . | . | .
COc1ccccc1C(=O)NNC(=O)c1ccc(F)cc1 | i | . | . | . | . | . | . | .
C/C=C/c1ccc(OCC(O)CN(C)Cc2ccc(SC)cc2)c(OC)c1 (configuration not stated) | i | . | i | i | . | . | . | .
O=C(CCCNC(=O)c1ccc(Cl)cc1)OCc1cccc(Br)c1 | i | 0.61 | . | . | . | . | . | .
Cc1oc2cc([N+](=O)[O-])c(O)c([N+](=O)[O-])c2c1C(=O)c1ccc(Cl)cc1 | i | 7.93* | i | 143.5%* | 87.8* | -9.7 | 14.2* | -33.5 | KCNQ2 W236L pot=10.1%*
Cc1ccc(NC(=O)c2ccc(NCCN)c([N+](=O)[O-])c2)cc1 | i | . | . | . | . | . | . | .
CC1=C(C(N)=O)C(c2cccs2)n2nc(-c3cccc(C)c3)nc2N1 (configuration not stated) | i | 0.02 | . | . | . | . | . | .
CCCc1nc(SCC(=O)c2ccccc2)c2c(=O)n(C)c(=O)n(C)c2n1 | i | 24.9* | i | i | 67.0* | 78.7* | 56.2* | -26.2 | KCNQ2 W236L pot=i
SMILES | KCNQ2 inh | KCNQ2 enhance | Kir21 confirm | HEK293 Tl flux | CHO-K1 Tl ctr | KCNQ1 pot spec | KCNQ2 pot confirm | Kir2-1 sel | others
CCCCN(Cc1ccco1)S(=O)(=O)c1csc(C(N)=O)c1 | i | . | 48.0%* | i | . | . | . | .
CC1(c2nnc(-c3cccc(Cl)c3)o2)CC(c2ccc(OC(F)(F)F)cc2)=NO1 (configuration not stated) | i | . | . | . | . | . | . | .
CCCNC(=O)CN1CCN(c2cc3ccccc3c(Cl)n2)CC1 | i | 0.73 | . | . | . | . | . | .
Cc1cc(C)c(S(=O)(=O)NCCc2ccccc2)c(C)c1 | i | . | 49.5%* | i | . | . | . | .
O=[N+]([O-])c1cc([N+](=O)[O-])c2cccnc2c1Oc1ccccc1O | i | . | 62.0%* | 65.0%* | . | . | . | .
COc1ccccc1OCCNC(=O)c1ccc(C)c(S(=O)(=O)N2CCOCC2)c1 | i | 1.44 | . | . | . | . | . | .
COc1ccc(Cn2ccnc2SCC(=O)Nc2ccccc2F)cc1 | i | . | . | . | . | . | . | .
Cc1cccc(N2CC(C)Cn3c2nc2c3c(=O)[nH]c(=O)n2C)c1 (configuration not stated) | i | 0.84 | . | . | . | . | . | .
CC(C)n1nc(C(=O)Nc2ccccc2N2CCOCC2)c2ccccc2c1=O | i | . | . | . | . | . | . | .
Cc1csc(NC(=O)c2cc3c(s2)CCCC3)n1 | i | 7.28* | i | i | 95.9* | -18.2 | -2.5 | -28.8 | KCNQ2 W236L pot=i
OC(CNCc1ccc(F)cc1)(c1ccccc1)c1ccc(F)cc1 (configuration not stated) | i | . | i | i | . | . | . | .
O=C(N/N=C/c1ccc(-c2ccc(Br)cc2)o1)c1ccc2c(c1)OCO2 | i | . | . | . | . | . | . | .
CCCOc1cccc(-c2cc(C(=O)NN)c3ccccc3n2)c1 | i | 0.73 | . | . | . | . | . | .
Cc1ccc(N(CC(=O)NC2CCCC2)C(=O)CNC(=O)c2cccs2)c(C)c1 | i | . | . | . | . | . | . | .
O=C(CCN1C(=O)C2CC=CCC2C1=O)Nc1nccs1 (configuration not stated) | i | 1.09 | . | . | . | . | . | .
O=C(O)c1cc([N+](=O)[O-])c(N2CCCC2)c([N+](=O)[O-])c1 | i | . | . | . | . | . | . | .
Cc1noc(C)c1C(=O)OCC(=O)c1c[nH]c2ccccc12 | i | . | . | . | . | . | . | .
CNC[C@@H](CC1CCCCC1)NC[C@H](CC(C)C)NCCc1cccc(C(F)(F)F)c1 | i | . | 27.5%* | i | . | . | . | .
COc1ccc(CNC/C=C/c2ccccc2)cc1 | i | 0.18 | 18.0%* | i | . | . | . | .
O=C(N/N=C1/C(=O)c2cccc3cccc1c23)c1ccc(Cl)cc1 | i | 10.1* | i | 213.0%* | 46.0* | 37.4* | 14.5* | -28.0 | KCNQ2 W236L pot=i
COC(=O)C1=C(C)N=C2SCCC(=O)N2C1c1ccc(OC(=O)c2ccco2)cc1 (configuration not stated) | i | . | 52.5%* | i | . | . | . | .
